Measurements from PubChem BioAssay AID493008 (The Scripps Research Institute Molecular Screening Center, 2010).
Among all 340,000 compounds or so, about 800 (0.24%) were called active. The list comes from a sample in which actives are over-represented; it also holds similar structures and randomly drawn compounds. A number with no mark means an inactive call.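 The calls were made as follows: active = activation above the mean over all tested compounds plus 3 SD (cut at about 30% in these data); inactive = the rest.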

The compounds below were run against Troponin I, cardiac muscle (Homo sapiens) + Troponin T, cardiac muscle (Homo sapiens) + Troponin C, slow skeletal and cardiac muscles (Homo sapiens) (UniProt P19429+P45379+P63316) (assay: calcium sensitizers of cardiac thin filaments – biochemical, IANBD-TnC fluorescence, EC20 calcium, primary screen (AID 493008;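 also: rise in fluorescence read as greater calcium sensitivity of cardiac thin filaments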)). Settings: IANBD-labeled TnC RTF fluorescence at EC20 calcium; at 7.2 µM; stronger effect = higher value; 0% EC20 calcium, 100% full calcium.
`CC(C)NC(=O)N1CCN(c2ccncc2S(=O)(=O)N2CCCCC2)CC1` gave an activation of 1.09%.
In the case of `CC1(C)Cc2nc3sc4c(SCC(=O)NC(c5ccccc5)c5ccccc5)ncnc4c3cc2CO1`, the activation is reported as -4.73%.
`O=C(c1cc2sccc2n1Cc1ccc(F)cc1)N1CCc2ccccc21` gave an activation of -0.47%.
`Cc1ncoc1C(=O)NCCC(c1ccccc1)c1ccccc1` gave an activation of 1.32%.
`COCc1cc(=O)[nH]c2cc(NC(=O)C(F)(F)F)c(C)cc12` showed an activation of -3.59%.
For `Cc1ccc(-c2noc(C3CCCN(C(=O)c4cccc(Cl)c4)C3)n2)o1` (centres undefined), the activation was -2.07%.
`O=C1c2cccc3c([N+](=O)[O-])ccc(c23)C(=O)N1CC1CCCO1` (centres undefined) gave an activation of 9.63%.
In the case of `COc1cc(S(=O)(=O)N2CCN=C2c2ccccc2)ccc1Cl`, the activation is reported as -3%.
Compound `CCC1CCCCN1C(=O)Nc1cccc(NC(=O)N2CCCCC2CC)c1` (centres undefined) has an activation of -3.65%.
Compound `O=C(/C=C/c1ccc2c(c1)OCCO2)c1ccc(O)cc1` has an activation of -0.07%.
`OCC[C@H]1C[C@@H](O)[C@H](O)[C@]2(OCCCc3ccccc32)O1` showed an activation of 2.9%.
With `O=C(CSc1ncccn1)N1CCCC1` the activation was 4.22%.
For `Cc1c(C)n2c(SCC(=O)NC3CCCC3)nnc2[nH]c1=O`, the activation was 0.28%.
Work on `Cc1ccccc1OCCC(=O)OCC(=O)NC(C)c1ccccc1` (centres undefined) yielded an activation of 1.21%.
For `CCOC(=O)/C=C/C(=O)OCC(=O)NC(c1ccccc1)c1ccccc1`, the activation was -0.28%.
Compound `NS(=O)(=O)c1ccc(N=Nc2c(O)[nH]c3ccc(Br)cc23)cc1` has an activation of -6.02%.
Compound `COc1ccc(CNC(=O)COC(=O)C2=Cc3ccccc3OC2)cc1` has an activation of -9.53%.
In the case of `Oc1[nH]c2ccccc2c1N=Nc1c(F)c(F)c(F)c(F)c1F`, the activation is reported as 3.02%.
For `O=C(NC1=CC(=O)c2ccccc2C1=O)c1ccccc1`, the activation was -2.47%.
Compound `COc1cc(C(=O)N2C(=O)c3cccc(N)c3C2=O)cc(OC)c1OC` has an activation of -5.72%.
For `O=S(=O)(NCCc1ccc(Cl)cc1)c1cccs1`, the activation was -0.86%.
For `CCOC(=O)CC(NC(=O)C1c2ccccc2Oc2ccccc21)c1ccc(C)cc1` (centres undefined), the activation was 4.5%.
Compound `Cc1c(CCC(=O)O)c(=O)oc2cc3occ(-c4ccccc4)c3cc12` has an activation of 5.11%.
In the case of `Cc1cccc(N=Nc2c(O)[nH]c3ccc(F)cc23)c1`, the activation is reported as 31.3% (active).
`CN(C)c1ccc(/C=C2\NC(=S)N(Cc3ccccc3)C2=O)cc1` was tested, and the activation was 66% (active).
`O=C(C[n+]1cc(Br)cc2ccccc21)c1ccc(F)cc1` was tested, and the activation was -1.35%.
Compound `CCOc1cc(C=NNC(=O)CCCC(=O)NN=Cc2ccc(O)c(OCC)c2)ccc1O` has an activation of 3.71%.
For `O=C(NNC1CC(=O)N(c2cccc(Cl)c2)C1=O)c1cccnc1` (centres undefined), the activation was 3.38%.
`Brc1ccc(C2=CC(c3ccco3)n3ncnc3N2)cc1` (centres undefined) was tested, and the activation was 245% (active).
`CN(c1ccccc1)S(=O)(=O)c1ccc(NC(=O)COc2ccccc2)cc1` showed an activation of 0.63%.
Compound `O=S(=O)(c1cccc(-c2cn3ccccc3n2)c1)N1CCCC1` has an activation of -1.73%.
Compound `CC1=C(C(N)=O)C(c2ccc(Br)cc2)n2ncnc2N1` (centres undefined) has an activation of -0.09%.
`O=C(CCN1C(=O)[C@@H]2Cc3ccccc3CN2C1=O)NCCc1ccccc1` gave an activation of -2.53%.
For `CC1CCCN(CC(O)COc2ccc3c(c2)OCO3)C1` (centres undefined), the activation was -0.7%.
`COc1ccc(C23NCCN2C(=O)c2ccccc23)cc1` (centres undefined) showed an activation of -1.61%.
In the case of `O=c1ccc(S(=O)(=O)N2CCCC2)cn1Cc1nc(-c2ccccc2)no1`, the activation is reported as -2.09%.
With `Cc1ccc(S(=O)(=O)n2cccc2CO)cc1` the activation was 3.89%.
Work on `N#C/C=C(/c1ccc(F)cc1)N1CCOCC1` yielded an activation of 0.45%.
For `O=C(COC(=O)c1cccc(Br)c1)Nc1cccc2c1C(=O)c1ccccc1C2=O`, the activation was -3.82%.
In the case of `Nc1c(C(=O)c2cccs2)sc2nsc(SCCN3CCCCC3)c12`, the activation is reported as 30.6% (active).
In the case of `COC(=O)Cc1c(-c2[nH]c3ccccc3c2CC(=O)OC)[nH]c2ccccc12`, the activation is reported as 0.63%.
`O=C(CCC(=O)N1CCCC1)Nc1ccc([N+](=O)[O-])cc1` was tested, and the activation was -1.36%.
`CCOC(=O)c1c(NC(=O)C2CC=CCC2C(=O)O)sc(C)c1CC` (centres undefined) was tested, and the activation was 1.94%.
`Cc1ccc2nc(SCC(=O)N3CCN(c4ccccc4)CC3)nc(=O)n2c1` gave an activation of -2.94%.
With `Cn1cccc1C(=O)N1CCc2ccccc2C1` the activation was 1.33%.
In the case of `O=C(NC(Cc1c[nH]c2ccccc12)C(=O)N/N=C/c1ccc(Br)cc1)c1cccs1` (centres undefined), the activation is reported as -5.25%.
`CCOC(=O)C1=C(C)NC2=C(C(=O)CC(C)(C)C2)C1c1ccsc1` (centres undefined) was tested, and the activation was 8.26%.
`Nc1nc(SCC(=O)N2CCN(S(=O)(=O)c3ccc(Cl)cc3)CC2)n[nH]1` was tested, and the activation was 11.6%.
With `CCN(CC)c1ccc2oc(=O)c(C)nc2c1` the activation was 59.9% (active).
`COc1ccc(C(CNCC(=O)Nc2ccccc2F)N(C)C)cc1` (centres undefined) showed an activation of -1.39%.
With `Cc1cccc(C)c1NC(=O)CCCSc1nnc(-c2ccco2)n1-c1ccccc1` the activation was -3.75%.
In the case of `Nc1ccc2nc3c(=O)[nH]c(=S)[nH]c3nc2c1`, the activation is reported as 266% (active).
Work on `COc1ccc(OC)c(Cc2cnc3nc(N)nc(N)c3c2C)c1` yielded an activation of 0.81%.
`O=C(CSc1ncnc2sccc12)N1CCN(C(=O)c2cccs2)CC1` showed an activation of 0.04%.
`Cc1[nH]c(N)nc(=S)c1CCCNc1ccccc1` was tested, and the activation was -2.1%.
In the case of `CCc1ccc(CN(C)C(=O)CCc2nnc(-c3ccc(-c4ccccc4)cc3)o2)nc1`, the activation is reported as -1.69%.
In the case of `Cc1nc(N)sc1-c1ccccc1`, the activation is reported as -3.97%.
In the case of `CNc1nc2c(C)cccn2c(=O)c1C=Nc1ccc(OC)cc1`, the activation is reported as -1.57%.
In the case of `COc1cccc2c1C(=O)c1c(O)c3c(c(O)c1C2=O)CC(O)(C(C)=NNC(=O)c1ccc(Cl)c(Cl)c1)CC3OC1CC(N)C(O)C(C)O1` (centres undefined), the activation is reported as 220% (active).
For `O=C(N/N=C/C=C/c1ccco1)c1cccs1`, the activation was 1.5%.
In the case of `O=C(N1CCOCC1)N1CCOCC1`, the activation is reported as 0.83%.
In the case of `CCN(CC)CCCC(C)n1c2nc(=O)[nH]c(=O)c-2nc2cc(Cl)ccc21` (centres undefined), the activation is reported as 1960% (active).
For `O=C(N[C@H]1C/C=C\C(c2cccc(F)c2)N(Cc2ccccc2)C(=O)C1)OCC1c2ccccc2-c2ccccc21` (some centres undefined), the activation was -0.43%.
Compound `C=CCn1c(SCC(=O)c2c(N)n(C)c(=O)n(C)c2=O)nc2sc(CC)cc2c1=O` has an activation of 1.89%.
For `ClC1(Cl)CC1CSc1ncn[nH]1` (centres undefined), the activation was 2.22%.
For `CN1C(=O)/C(=C/C=C2\SCCN2C)OC1=S`, the activation was 34% (active).
In the case of `C=CCNc1nnc(C)c2ccccc12`, the activation is reported as 6.46%.
For `COc1ccc(OC)c(CCNC(=O)c2nn(C)c3c2CS(=O)(=O)c2ccccc2-3)c1`, the activation was -2.91%.
`Cc1ccc(C(=O)N/C(=C/c2ccco2)C(=O)NCCc2c[nH]c3ccccc23)cc1C` was tested, and the activation was -3.2%.
`CCCC(O)(CCC)C(=O)NN(C(=O)CCl)c1cccc(C)c1` showed an activation of -2.77%.
In the case of `CCN1CC=C2C(C#N)=C(N)C(C#N)(C#N)[C@H](c3ccoc3)[C@H]2C1`, the activation is reported as 62% (active).
For `NS(=O)(=O)c1ccc(NC(=O)COC(=O)c2c3c(nc4ccccc24)/C(=C\c2ccc4c(c2)OCO4)CCC3)cc1`, the activation was 4.91%.
`CC(=O)c1cc2c(cc1NC(=O)Cn1nc(-c3ccc(F)cc3)ccc1=O)OCO2` showed an activation of 1.13%.
Compound `Cc1nc(N=C(N)N)nc2c(C)cccc12` has an activation of -2.23%.
For `O=C(COC(=O)Cn1cnc2ccccc21)Nc1cccc2c1C(=O)c1ccccc1C2=O`, the activation was 45.7% (active).
In the case of `CCCCC(CC)CNCc1cccn1CCN1CCOCC1` (centres undefined), the activation is reported as -0.42%.
`CN(C)S(=O)(=O)c1cc(NC(=O)CN2C(=O)NC3(CCCc4ccccc43)C2=O)ccc1Cl` (centres undefined) showed an activation of 5.19%.
Work on `CCOC(=O)c1ccc(N=C2SC(C(=O)NC)CC(=O)N2CCc2ccccc2)cc1` (centres undefined) yielded an activation of 2.1%.
With `CCOC(=O)c1cc2n(c1N)-c1ccccc1C2=O` the activation was 40.9% (active).
`Cc1ccc(CS(=O)(=O)CCC(=O)NC2CC2)cc1` showed an activation of -1.46%.
In the case of `CCOc1cc(/C=C(\C#N)c2nc(-c3cccs3)c(NC(C)=O)s2)ccc1O`, the activation is reported as 53.3% (active).
`Cc1cc(C)c(/C=C2\C(=O)Nc3ccccc32)[nH]1` was tested, and the activation was 149% (active).
`O=C(OCCOc1ccccc1Cl)c1cc(S(=O)(=O)N2CCCCC2)ccc1N1CCOCC1` showed an activation of -4.46%.
`N#Cc1c(NCCO)ccc([N+](=O)[O-])c1NCCO` was tested, and the activation was -0.27%.
Work on `CCOc1ccc(N(CC(=O)NCCOc2ccccc2OC)S(=O)(=O)c2ccccc2)cc1` yielded an activation of 2.75%.
`COc1cccc(NS(=O)(=O)c2ccc3[nH]cc(C(=O)NCCCOC(C)C)c(=O)c3c2)c1` showed an activation of 1.55%.
`CCC1(C)COC(c2ccc(OC)c(OC)c2)OC1` (centres undefined) was tested, and the activation was 15.5%.
`CN(C)c1ccc(C=C2C(=O)OC3(CCCC3)OC2=O)cc1` gave an activation of -3.77%.
In the case of `Cc1ccccc1NC(=O)c1ccc(COc2ccc3c(C)cc(=O)oc3c2)cc1`, the activation is reported as 1.18%.
With `Cc1ccc(-c2nn(-c3ccccc3)cc2/C=C2\SC(=S)N(CCCCCC(=O)O)C2=O)o1` the activation was 48.1% (active).
For `O=C(NC1CCCC1)C(c1ccco1)N(C(=O)c1csnn1)c1ccccc1` (centres undefined), the activation was -5.15%.
For `Cc1ccc(CNC(=O)c2ccc3c(c2)S(=O)(=O)c2ccccc2C3=O)cc1`, the activation was -0.11%.
For `CC1=C(C(=O)OCc2ccccc2)C(c2ccco2)n2ncnc2N1` (centres undefined), the activation was 8.65%.
For `CC1CCCC(C)N1C(=O)CN1CCN(c2nc(-c3ccc(F)cc3)cs2)CC1` (centres undefined), the activation was -5.89%.
